# This is a sample that favours compounds with a hit; in the whole collection about 19% have one here.
# Chronic BCR inh – qHTS Assay to Find Inhibitors of Chronic Active B-Cell Receptor Signaling; ABC-DLBCL IkBa-CBG/CBR reporter, luminescence ratio, 4 h; Potency, µM (highest dose often 46.1 µM), usual class: inhibitors; 340,000 compounds, 0.05% hits; AID 493014, 2011; active = well fitted inhibition curve with a large enough effect in the signal ratio, with a control signal flat, not every such curve was filed as active; inconclusive = small, poorly fitted or top-dose-only effect, or effect the other way, or a change in a side signal; the % refers to the signal ratio
#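 TMD8 human ABC-DLBCL cells with doxycycline-inducible IκBα–green luciferase fusion and unfused red luciferase, in 0.5% FBS medium; compounds up to 46 uM, 4 h at 37C. Green/red luminescence ratio, filter-overlap corrected, fitted to concentration-response curves.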
# DT40 TDP1 CPT – qHTS for Inhibitors of human tyrosyl-DNA phosphodiesterase 1 (TDP1): qHTS in cells in presence of CPT. chicken DT40 Tdp1-/-;hTDP1 cells + 20 nM CPT, ATP luminescence, 48 h. Potency, µM (highest dose often 46.2 µM), usual class: inhibitors. 420,000 compounds, 12% hits; also: nearly all actives have a fitted effect of over 55% in size
#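 Chicken DT40 Tdp1-/- cells complemented with human TDP1, 400 cells/well, exposed to compounds plus 20 nM camptothecin for at least 48 h at 37 C; viability read as ATP content by CellTiter-Glo luminescence.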
# TDP1 cell noCPT – qHTS for Inhibitors of human tyrosyl-DNA phosphodiesterase 1 (TDP1): qHTS in cells in absence of CPT. Potency, µM (doses to about 46.2 µM), actives largely listed as inhibitors. 420,000 compounds, 15% hits. DT40 Tdp1-/- hTDP1 cells, no CPT, ATP luminescence, 48 h; also: nearly all actives have a fitted effect of over 55% in size
#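 No-CPT arm: Tdp1-/-;hTDP1 DT40 cells (400/well) plus compounds, incubated ≥48 hr at 37 °C. Readout CellTiter-Glo luminescence.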
# MCF10A rereplic – A quantitative high throughput screen for small molecules that induce DNA re-replication in MCF 10a normal breast cells | MCF 10A DNA re-replication, Hoechst nuclear intensity, 48 h | Potency, µM (doses to about 46.1 µM), most hits filed as activators | 350,000 compounds, 2.9% hits; also: nearly all actives have a fitted effect of over 50% in size
# SW480 rereplic – A quantitative high throughput screen for small molecules that induce DNA re-replication in SW480 colon adenocarcinoma cells | SW480 DNA re-replication, Hoechst DNA content imaging, 48 h | Potency, µM (top dose mostly 46.1 µM), most hits filed as activators | 340,000 compounds, 1.8% hits | AID 624297, 2012; also: nearly all actives have a fitted effect of over 55% in size
#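 250 cells/well; 23 nL cpd via pin tool; 48 hr, 37 C, 5% CO2; Hoechst 40 min; imager read of total nuclear intensity, ex 405/em 500-530 nm.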
# IL-1B inflam inh – qHTS for Inhibitors of Inflammasome Signaling: IL-1-beta AlphaLISA Primary Screen. THP-1 LPS/ATP IL-1B secretion, AlphaLISA, 16 h; active compounds read low. activity change, % at 57.5 µM. 360,000 compounds, 4.7% hits. AID 743279, 2014; in the data active = activity change below about -50%; inconclusive = mostly about -30% to -49%
#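 THP-1 cells pretreated 1 hr with compounds (up to 57.5 uM final), then stimulated with LPS (250 ng/mL final) plus ATP (1.25 mM final); secreted IL-1B measured by AlphaLISA after 16 hr, decreased signal indicating inhibition.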
# A number is an active result; – = inactive; ? = inconclusive; · = no result given; [ ] = another dose, or the depositor's remark. Unless noted, calls follow the shape of the dose curve; as a rule, active = well fitted curve in the direction sought with a large enough effect; inconclusive = small, poorly fitted or top-dose-only effect, or another doubt; inactive = no such curve, though single readings can be large; an effect the other way counts as inactive or inconclusive.
SMILES,Chronic BCR inh,DT40 TDP1 CPT,TDP1 cell noCPT,MCF10A rereplic,SW480 rereplic,IL-1B inflam inh
COc1cc2c(cc1OC)C(C)N(C(=O)c1ccc(Br)o1)CC2 (centres undefined),–,?,16.4µM,–,–,–
CC1OC(C(C)(C)C)Cc2[nH][nH]c(=O)c21 (centres undefined),·,–,–,·,·,–
CC(Oc1ccc2c(-c3ccccc3)cc(=O)oc2c1)C(=O)N1CCC[C@@H]1C(N)=O (some centres undefined),–,–,–,–,–,–
COc1ccc(N(C(=O)/C=C\C(=O)Nc2ccc(C)cc2)C(C(=O)NCc2ccco2)c2ccc(C)cc2)cc1 (centres undefined),–,6.5µM,4.1µM,·,·,·
COc1cccc(COC(=O)c2ccc(-c3nnn(Cc4cccc(OC)c4)n3)cc2)c1,·,–,–,·,·,·
O=C(Cn1cnc2c(nnn2Cc2ccc(F)cc2)c1=O)OCc1ccccc1,–,?,–,–,–,–
O=C(Nc1ccccc1F)c1ccc(C(=O)c2ccccc2)cc1,?,?,–,–,–,–
CC(C)Cn1c(N)c(C(=O)COC(=O)c2ccc(O)cc2O)c(=O)n(C)c1=O,–,?,26µM,?,?,–
COc1ccc(OCCC(=O)OCC(=O)Nc2ccc(S(=O)(=O)N3CCOCC3)cc2)cc1,–,–,–,–,–,-65
Cc1ccc(C)c(S(=O)(=O)N2CCN(C(=O)[C@H](C)N3C(=O)C4CC=CCC4C3=O)CC2)c1 (some centres undefined),–,–,–,–,–,–
COc1cc(-c2nnc(SCC(=O)Oc3ccccc3Cl)o2)cc(OC)c1OC,·,–,–,·,·,·
Cc1cc(N2CCCCC2)nc2ccc(NC(=O)c3ccc(F)cc3)cc12,·,21µM,15µM,·,·,·
O=C1c2cc(S(=O)(=O)N3CCOCC3)ccc2-c2ccc(S(=O)(=O)N3CCOCC3)cc21,·,–,–,·,·,·
COC(=O)c1ccc(CSc2nc3ccccc3c(=O)n2-c2ccccc2)o1,?,?,?,–,–,–
CCN(CC)C(=O)c1sc2c(c1C)c(=O)n(CCc1ccccc1)c(=O)n2Cc1cccc(Cl)c1,?,23µM,15µM,·,·,·
CCCOc1ccc(F)cc1-c1cc(C(=O)Nc2ccccc2)[nH]n1,·,–,?,·,·,–
CCn1c(SCC(=O)c2ccccc2)nnc1-c1cc2cc(Br)ccc2o1,–,?,9.2µM,?,–,–
O=[N+]([O-])c1nn(-c2ccc(Cl)cc2)n(O)c1=NCc1ccccc1,?,10µM,?,–,–,–
c1ccc2c(C[C@@H]3CNCCN3CC3CCCCC3)cccc2c1,–,15µM,16µM,?,–,-58
CCc1nc2ccc(C(=O)Nc3cccc(NS(C)(=O)=O)c3)cn2c1N(C)C(=O)Cc1ccccc1,·,–,–,·,·,-87
O=C(Cc1cccc(C(F)(F)F)c1)Nc1cccc(S(=O)(=O)N2CCCC2)c1,–,16µM,?,–,–,–
CC1(C)Cc2c(sc3ncnc(NNC(=S)NCc4ccccc4)c23)CO1,?,?,23µM,3.3µM,3.7µM,–
O=C(O)CCCNC(=O)OCc1ccccc1,–,–,–,–,–,–
CCSc1nnc(NC(=O)c2cnccn2)s1,–,–,–,–,–,–
CCOC(=O)C1CC(CN2C(=O)c3ccccc3C2=O)OC1=O (centres undefined),·,–,–,–,–,–
SMILES,Chronic BCR inh,DT40 TDP1 CPT,TDP1 cell noCPT,MCF10A rereplic,SW480 rereplic,IL-1B inflam inh
CC(C)(C)c1ccc(S(=O)(=O)N2CCN(C(=O)C3CCC3)CC2)cc1,–,8.2µM,18µM,–,–,–
COc1ccc(CN2CSC(=S)N(Cc3ccc(OC)cc3)C2)cc1,16µM,4.6µM,15µM,?,?,–
CN(C(=S)NC(=O)c1ccc(Br)o1)c1ccccc1,–,–,–,–,–,–
Nc1nc2c(Br)ccc(Br)c2cc1C(=O)NCc1cccc2ccccc12,·,?,?,·,·,–
COc1ccc(CNc2ncnc3onc(C)c23)cc1,·,16µM,13µM,·,·,·
CCCCC[C@@H](C)N1C[C@@H](COCc2ccccc2)Oc2cc(N3CCC[C@@H]3CO)ccc2S1(=O)=O,·,?,?,·,·,–
CC1(C)CC(NCCN2CCN(C3=CC(=C(C#N)C#N)CC(C)(C)C3)CC2)=CC(=C(C#N)C#N)C1,–,18.4µM,13µM,–,–[1.84 µM],–
Cc1sc2c(c1C)c(=O)n(CCc1ccccc1)c(=O)n2Cc1ccc(F)cc1,·,?,18µM,·,·,·
